Screens (PubChem)
GALK inhibitor – blocks human galactokinase activity | P51570 | Purified GALK, Kinase-Glo residual ATP luminescence | Potency, µM (doses to about 57.5 µM), hits mostly inhibitors | 270,000 tested, 0.007% active | AID 1868
Target sequence (P51570 whole entry, looked up): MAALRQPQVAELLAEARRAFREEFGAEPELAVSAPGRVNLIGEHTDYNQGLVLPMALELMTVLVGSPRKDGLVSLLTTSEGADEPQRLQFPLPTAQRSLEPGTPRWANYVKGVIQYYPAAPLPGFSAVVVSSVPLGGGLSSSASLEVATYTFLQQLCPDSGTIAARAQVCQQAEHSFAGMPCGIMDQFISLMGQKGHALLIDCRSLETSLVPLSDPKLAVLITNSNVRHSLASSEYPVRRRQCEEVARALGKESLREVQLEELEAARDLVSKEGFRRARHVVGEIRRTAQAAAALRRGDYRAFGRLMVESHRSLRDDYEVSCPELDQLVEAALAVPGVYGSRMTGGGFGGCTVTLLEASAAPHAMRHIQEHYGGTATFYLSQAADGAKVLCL
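ATP-depletion format; final 35 uM ATP, 100 uM D-galactose, 5 nM enzyme; pH 8.0 HEPES/Mg2+ buffer; 60 min RT; luminescence read 10 min after detection reagent.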
Eya2 inh – inhibitors of human Eya2 phosphatase activity | O00167 | recombinant Eya2, OMFP fluorescence dephosphorylation (OMFP is methylfluorescein phosphate) | Potency, µM (series often up to 76.9 µM), hits mostly inhibitors | 330,000 tested, 0.006% active | AID 488837
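Eya2 (0.2 uM) preincubated 10 min at ambient with compound, then OMFP substrate added at 50 uM; 10 min reaction in 50 mM HEPES pH 7.5, 50 mM NaCl, 5 uM MgCl2, 0.05% BSA, 1 mM DTT. Fluorescence read at Ex 485/Em 525 nm.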
JMJD2E inh – JMJD2E (human) inhibition. B2RXH2. JMJD2E catalytic domain, FDH-coupled NADH fluorescence (FDH is formaldehyde dehydrogenase). Potency, µM (highest dose often 57.1 µM), hits mostly inhibitors. 230,000 tested, 1.6% active. AID 2147; active = well fitted inhibition curve with a large enough effect, not every such curve was filed as active; inconclusive = small, poorly fitted or top-dose-only effect, or another doubt; inactive = no such curve, though single readings can be large or run the other way; note: nearly all actives have a fitted effect of over 50% in size
Target sequence (B2RXH2 1-337 limits assumed): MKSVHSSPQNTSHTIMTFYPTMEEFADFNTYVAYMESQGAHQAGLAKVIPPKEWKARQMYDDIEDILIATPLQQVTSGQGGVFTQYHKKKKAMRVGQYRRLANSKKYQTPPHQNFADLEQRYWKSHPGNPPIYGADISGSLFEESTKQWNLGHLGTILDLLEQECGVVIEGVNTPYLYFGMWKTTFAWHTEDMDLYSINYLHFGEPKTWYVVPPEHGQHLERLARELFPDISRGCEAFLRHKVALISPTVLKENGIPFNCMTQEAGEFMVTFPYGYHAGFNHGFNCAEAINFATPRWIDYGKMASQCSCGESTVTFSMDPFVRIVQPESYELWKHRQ
Apoferritin bind – candidate novel general anesthetic via apoferritin binding; P02791; apoferritin/1-aminoanthracene competitive binding, fluorescence; Potency, µM (series often up to 77.5 µM), actives largely listed as inhibitors; 350,000 tested, 0.074% active; AID 485281; note: nearly all actives have a fitted effect of over 20% in size
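Read-out: endpoint 1-AMA fluorescence, excitation 380 nm and emission 535 nm, after compounds sit 10 min at room temperature with 10 uM horse-spleen apoferritin in 50% saturated 1-AMA/PBS. Values come from four-parameter Hill fits.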
Six1-Eya2 inh – inhibitors of human Six1/Eya2 interaction | Q15475+O00167 | AlphaScreen GST-Six1/His-Eya2 binding, biochemical; hits give low values | activity change, % (test concentration not listed) | 360,000 tested, 0.56% active | AID 651725; in the data active = activity change below about -65%; inconclusive = mostly about -30% to -63%
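Six1/Eya2 binding was read as AlphaScreen signal after compounds were pinned into GST-Six1 plus His-tagged Eya2 (5X stock 250/500 nM) in pH 8.0 Tris/NaCl/TCEP buffer, beads added, then incubated 1 h, 37 C, dark.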
CtBP-E1A inh – blocks the CtBP interaction with E1A; AlphaScreen GST-E1A/His-CtBP binding, 1536-well; hits give low values; activity change, % (no concentration beside the values); 340,000 tested, 0.49% active; in the data active = activity change below about -65%; inconclusive = mostly about -30% to -63%
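Homogeneous bead-based format: GST-tagged E1A captured on glutathione donor beads, His-tagged CtBP on nickel acceptor beads; compounds precede bead addition by 2 h at 37 °C.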
Numbers stand for hits; i = inactive; ? = inconclusive; nt = not tested or not shown; ! = not active in a repeat; [ ] = dose if it differs, or a comment. Only a selection was taken, and hits are over-represented in it overall. Unless noted, calls come from the whole dose curve; as a rule, active = well fitted curve in the direction sought with a large enough effect; inconclusive = small, poorly fitted or top-dose-only effect, or another doubt; inactive = no such curve, though single readings can be large; an effect the other way counts as inactive or inconclusive.

SMILES	GALK inhibitor	Eya2 inh	JMJD2E inh	Apoferritin bind	Six1-Eya2 inh	CtBP-E1A inh
COc1ccc(NC(=O)c2c(C)oc3ccc(O)c(CN4CCC(C)CC4)c23)cc1Cl	nt	nt	nt	i	nt	nt
Oc1c(C(Nc2cccc(C(F)(F)F)c2)c2ccncc2)ccc2cccnc12 (stereo not given)	i	i	?	i	-91.9	-94.3
c1ccc(-c2nc(N3CCCCCC3)c3ccccc3n2)nc1	i	i	i	?	-75.2	-72.8
COc1ccccc1N=Nc1nc(-c2ccccc2)c(-c2ccccc2)[nH]1	i	i	i	i	?	i
O=C1CCCC2[C@@H]3CCC[N@+]4([O-])CCC[C@H](CN12)C34 (stereo not given in full)	nt	nt	i	nt	nt	nt
Cc1ccc(S(=O)(=O)Nc2cccc3cccnc23)c([N+](=O)[O-])c1	i	i	nt	?	-90.9	-80.1
O=C(/C=C\c1ccc(O)c(O)c1)O[C@@H]1C[C@](O)(C(=O)O)C[C@@H](O)[C@@H]1O	nt	nt	4.5µM	i	nt	nt
Cc1cnc(C(=O)OCC(=O)C23CC4CC(CC(C4)C2)C3)cn1	i	i	nt	?	i	i
Nn1c(SCC(=O)Nc2ccc(F)c(F)c2)nnc1C1CCCCC1	i	i	i	4.47µM	i	i
O=C(NC1CCCCC1)c1cccs1	i	i	i	12.6µM	i	i
COc1cc2c(cc1OC)-c1cc(NC3CCCCCCC3)nc(=O)n1CC2	i	i	?	?	-80	-85
Brc1ccc(-c2nn3c(-c4ccccn4)nnc3s2)o1	i	i	i	i	-77	-78
CC(C)(C)n1cnc2cc(NCc3ccccc3Cl)ccc21	nt	nt	nt	i	nt	nt
CC(=Nc1ccccc1N)c1c(C)cc(=O)n(O)c1O	nt	nt	nt	i	nt	nt
O=C(/C=C/c1ccc(O)cc1)c1ccc(NC2=C(N3CCCCC3)C(=O)c3ccccc3C2=O)cc1	i	i	18µM	i	i	i
Cc1nc(NCCO)c2nc(-c3ccccc3)n(CCCN(C)C)c2n1	nt	nt	?	i	nt	nt
COc1ccc(-c2cc(=O)c3cc(OC)ccc3o2)cc1	i	i	0.708µM	i	i	i
CNc1cncc(-c2cccc(NS(C)(=O)=O)c2)n1	nt	nt	nt	nt	?	-67
Oc1ccc2c(c1)OC(c1ccc(O)c(O)c1)C(O)C2 (stereo not given)	nt	nt	15.8µM	?	nt	nt
Oc1c(N=Nc2nn[nH]n2)ccc2ccccc12	nt	nt	nt	nt	-76	?
O=C(C[n+]1ccc(C(=O)N/N=C/c2ccc(OCc3ccccc3)cc2)cc1)c1ccccc1	i	i	28µM	?	i	i
Cc1ccc(-n2c3c(cc(C(=O)O)c2=O)C(=O)CC(C)(C)C3)cc1	i	i	i	i	i	i
CCNC(=S)/C(=C(/[O-])c1ccc([N+](=O)[O-])cc1)[n+]1ccccc1	i	i	i	i	i	i
Fc1ccc(Oc2nc(-c3ccccn3)nc3ccccc23)cc1	nt	i	i	i	i	i
O=C(Nc1nccs1)c1ccc(S(=O)(=O)NCc2cccs2)cc1	i	i	i	i	i	i
SMILES	GALK inhibitor	Eya2 inh	JMJD2E inh	Apoferritin bind	Six1-Eya2 inh	CtBP-E1A inh
O=C(O)C1Cc2[nH]cnc2C(c2ccccc2O)N1 (stereo not given)	i	i	31.6µM	i	?	?
CCOC(=O)N1CCC(NC(=O)c2cnn(-c3cccc(F)c3)c2-n2cccc2)CC1	nt	nt	nt	i	nt	nt
N#C/C(=C\c1ccc(O)c(O)c1)C(=O)Nc1ccccc1	nt	i	16µM	nt	i	i
CC[n+]1ccccc1/C=C/Nc1ccccc1	i	i	18µM	i	i	nt
CCOC(=O)N1CCCN(/[N+]([O-])=N/Oc2ccc([N+](=O)[O-])cc2[N+](=O)[O-])CC1	nt	nt	nt	i	nt	nt
COc1ccc(/C=N/NC(=O)c2ccncc2)cc1OC	i	i	nt	i	i	i
COCCN1Cc2cccc(C(=O)Nc3ccc(C)c(C)c3)c2C1=O	i	i	i	i	-74	-79
Cn1nnnc1SCCNCc1ccc(OCc2ccc(Cl)cc2)cc1	nt	nt	nt	28.2µM	nt	nt
CCCNC(=O)c1ccc2c(=O)c(O)c(-c3ccc(C)cc3)[nH]c2c1	i	i	?	i	i	i
Nc1ncnc2c1ncn2[C@@H]1O[C@H](COP(=O)(O)OP(=O)(O)OC[C@H]2OC(O)[C@H](O)[C@@H]2O)[C@@H](O)[C@H]1O (stereo not given in full)	nt	nt	nt	i	nt	nt
COc1cc(/C=C2/CC/C(=C/c3ccc(O)c(OC)c3)C2=O)ccc1O	i	i	11.2µM	i	i	i
Cc1cnc(C(=O)OCC(=O)NC23CC4CC(CC(C4)C2)C3)cn1	i	i	i	10µM	i	i
COCCN(C(=O)COC(=O)C1CCCCC1)c1c(N)n(Cc2ccccc2)c(=O)[nH]c1=O	nt	nt	nt	nt	i	i
Cc1ccc(S(=O)(=O)N2CCC(c3ccncc3)CC2)c(C)c1	nt	nt	nt	i	nt	nt
COc1ccc(-c2noc(COc3ccc(Br)cc3C)n2)cc1OC	nt	nt	nt	i	nt	nt
CCOC(=O)C1CCN(c2nc3ccccc3nc2C(C#N)C(=O)NCCc2ccccc2)CC1 (stereo not given)	i	i	i	14.1µM	nt	nt
Cc1ccc(N2C(=O)NC3(CCCCC3)C2=O)cc1	i	i	i	i	i	i
COc1ccc(CCC(=O)O)cc1OC	i	i	i	i	i	i
S=C(Nc1ccccn1)c1ccccn1	i	i	12.6µM	i	-91.7	-88.8
Nc1ccccc1C#CCCCCO	nt	i	20µM!	i	i	i
O=[N+]([O-])c1cc(O)c2ncccc2c1	i	i	?	i	-83	-94
Cc1ccc(C(Nc2ccccn2)c2ccc3cccnc3c2O)cc1 (stereo not given)	nt	nt	nt	i	nt	nt
CCC(CC)C(=O)Nc1cc(-c2cccc(C)c2)nn1-c1ccccc1	nt	nt	nt	i	nt	nt
COC(=O)[C@H](C)NC(=O)C/C=C\[C@@H](C)[C@@H](CO)OC	nt	nt	nt	i[15.3 µM]	nt	nt
CN(C)CCn1c2c(c(SCC(=O)Nc3ccc(F)cc3F)nc1=O)CCC2	nt	nt	nt	i	nt	nt
SMILES	GALK inhibitor	Eya2 inh	JMJD2E inh	Apoferritin bind	Six1-Eya2 inh	CtBP-E1A inh
CC[n+]1c(/C=C/Nc2ccccc2)sc2ccccc21	i	i	i	i	i	i
Cc1ccc(Nc2nc3ccccc3s2)c(C)c1	i	i	i	?	i	i
COc1cccc(/C=N/NC(=O)c2cc(-c3cccn3C)n[nH]2)c1O	nt	i	16µM	i	-90	-90
COc1cccc2sc(N(Cc3cccnc3)C(=O)c3ccc4c(c3)OCCO4)nc12	nt	nt	nt	i	nt	nt
Cc1nc(N=Nc2cc(S(=O)(=O)O)c3cc([N+](=O)[O-])cc(S(=O)(=O)O)c3c2)c(COP(=O)(O)O)c(C=O)c1O	nt	i	7.94µM	i	nt	nt
O=C(Nc1ccc(S(=O)(=O)N2CCCCCC2)cc1)c1[nH]ncc1[N+](=O)[O-]	i	i	nt	12.6µM	nt	nt
CC1/C(=N/O)CC(c2ccco2)NC1c1ccco1 (stereo not given)	i	i	i	i	i	i
